Rab9 promoter act: activators of Rab9 promoter. Huh7 Rab9 promoter-luciferase reporter, luminescence, 24 h. Potency, µM (titrated, usually from 9.22 µM), inactives show top-dose activation, negative = inhibition, actives largely listed as activators. hit rate 2.8% among 320,000. AID 485297; further: % of control where 0% means no effect; nearly all actives have a fitted effect of over 60% in size
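Huh7 cells stably carrying a Rab9 promoter-luciferase reporter, 1500 cells per well in OP-MEM I with 10% FBS, treated with compound 24 hours at 37C. Luciferase activity read by luminescence after 10 minutes with Amplite reagent.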
NPC1 promoter act: NPC1 promoter activation | Huh7 NPC1 promoter luciferase reporter, 24 h | Potency, µM (doses to about 9.22 µM), for inactives: at the highest dose activation, usual class: activators | hit rate 2.4% among 320,000 | AID 485313; further: % of control where 0% means no effect; nearly all actives have a fitted effect of over 60% in size
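In 1536-well qHTS, Huh7 cells harboring an NPC1 promoter–luciferase construct received compound for 24 h; activation was quantified by luminescence following luciferase reagent addition.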
FLuc modulator: inhibits or activates purified firefly luciferase, miR-21 counter-screen. purified FLuc, Km substrates, luminescence inhibition. Potency, µM (titrated, usually from 57.5 µM), inactives show top-dose activity change, negative = inhibition, hits mostly inhibitors. hit rate 6.9% among 360,000;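 further: plate controls were vehicle for no effect and reference inhibitor for full effect; nearly all actives have a fitted effect of over 55% in size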
Target sequence (P08659 whole entry, looked up): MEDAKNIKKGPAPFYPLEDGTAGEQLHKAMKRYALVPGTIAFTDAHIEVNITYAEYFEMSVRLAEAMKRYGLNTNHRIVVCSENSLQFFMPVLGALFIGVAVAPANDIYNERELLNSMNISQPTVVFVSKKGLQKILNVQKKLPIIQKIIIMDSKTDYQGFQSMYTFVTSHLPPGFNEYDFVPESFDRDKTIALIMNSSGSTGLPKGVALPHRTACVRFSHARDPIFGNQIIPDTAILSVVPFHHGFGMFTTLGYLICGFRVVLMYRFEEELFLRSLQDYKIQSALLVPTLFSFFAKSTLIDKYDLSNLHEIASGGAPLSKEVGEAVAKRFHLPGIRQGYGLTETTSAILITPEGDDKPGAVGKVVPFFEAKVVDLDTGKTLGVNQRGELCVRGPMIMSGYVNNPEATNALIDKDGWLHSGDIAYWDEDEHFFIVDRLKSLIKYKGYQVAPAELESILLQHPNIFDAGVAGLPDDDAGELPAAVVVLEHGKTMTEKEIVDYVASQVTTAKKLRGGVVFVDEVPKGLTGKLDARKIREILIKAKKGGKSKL
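Biochemical qHTS of compounds, final roughly 60 µM downward over six points, against 10 nM purified firefly luciferase using Km concentrations of substrates (10 uM D-luciferin, 10 uM ATP) in Tris acetate pH 7.5 buffer; luminescence output.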
SMN2 splice enh: SMN2 splice variant enhancement; HEK293 SMN2-luciferase splicing reporter, luminescence, 30-36 h; Potency, µM (highest dose often 46.1 µM), without a hit: at the highest dose activity change, positive = activation, usual class: activators; hit rate 2.8% among 210,000; further: % of control where 0% means no effect; nearly all actives have a fitted effect of over 55% in size
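qHTS luciferase splicing reporter: luminescence rises when SMN2 exon 7 is included in transfected HEK293 cells. Compound exposure lasted 30-36 h at 37C, with 4.5 mM final sodium butyrate as control, followed by a ONE-Glo read.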
ELG1 genotox: inducers of genotoxicity in HEK293T ELG1-luciferase cells. hit rate 1.3% among 330,000. HEK293T ELG1-luciferase reporter, luminescence, 16 h. AID 504466. Potency, µM (titrated, usually from 46 µM), for inactives: at the top dose activity change, positive = activation, actives largely listed as activators; further: % of control where 0% means no effect; nearly all actives have a fitted effect of over 60% in size
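ELG1-luciferase HEK293T cells, 2,000/well; compound pinned in; 16 hr, 37 °C, 5% CO2; ONE-Glo, 30 min RT; luminescence on CCD imager.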
p53 reactivation: mutant p53 re-activation in reporter cells. H1299 p53-A138V BP100-luciferase reporter, luminescence, 24 h. hit rate 0.063% among 320,000. Potency, µM (doses to about 92.2 µM), inactives show at the highest dose activity change, positive = activation, hits mostly activators. AID 504706; further: % of control where 0% means no effect; nearly all actives have a fitted effect of over 45% in size
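H1299 (p53-null), stable ts p53-A138V + BP100-Luc; 1000 cells/well, Opti-MEM/10% FBS; cpd 4 pt, 1:5; 24 h, 37 deg C, 5% CO2; detection reagent 10 min RT; luminescence.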
Active calls of the source: *; ? = inconclusive; · = no result shown; [ ] = dose if it differs, or a comment. An excerpt weighted towards active compounds, which were near 7.4% of everything screened. The call rests on the fitted dose curve; in most records, active means well fitted curve in the direction sought with a large enough effect; inconclusive means small, poorly fitted or top-dose-only effect, or another doubt; inactive means no such curve, though single readings can be large; an effect the other way counts as inactive or inconclusive. Potency means the concentration at half of the fitted maximal effect.

SMILES	Rab9 promoter act	NPC1 promoter act	FLuc modulator	SMN2 splice enh	ELG1 genotox	p53 reactivation
COc1ccc(Nc2cc(C)nc3ncnn23)cc1Cl	19%	?	1%	·	?	-2%
CN1C(=O)S/C(=C/c2ccc(OCc3cccc(C(=O)O)c3)cc2)C1=O	0.28µM*	0.4µM*	2.7µM*	·	?	·
CC1CCCN(c2oc(-c3cccc4ccccc34)nc2C#N)C1 (stereo not given)	?	?	5.4µM*	-12%	?	3%
COc1ccc(-c2cn3nc(SCC(=O)NC4CCCCC4)ccc3n2)cc1	0.71µM*	0.56µM*	0.34µM*	·	?	?
CC(=O)Nc1nc2cc3c(cc2s1)OCCO3	1.4µM*	1.6µM*	7.6µM*	·	?	8%
O=C(Nc1ccccc1Cl)c1ccc2nccnc2c1	2.5µM*	3.2µM*	11µM*	·	2%	?
CCOC(=O)CN1C(=O)S/C(=C/c2ccc(C)o2)C1=O	-1%	-3%	-18%	·	14%	1%
Cc1csc(NC(=O)c2cc3c(s2)CCCC3)n1	?	0.56µM*	0.27µM*	·	?	-3%
Cc1cc(N)n(-c2ccc(Cl)cc2)n1	2%	-2%	2%	12%	3%	15%
COC1C(O)C(CO)OC1n1cnc2c(=O)[nH]c(N)nc21 (stereo not given)	·	·	·	-7%	·	·
CNC(=O)c1ccc(OC2CSC2)cc1	·	·	1%	2%	·	·
Cc1cc(-n2c(C)cc(C(=O)COc3cccnc3[N+](=O)[O-])c2C)no1	11%	6%	-7%	·	3%	?
Cc1cs/c(=N/C(=S)Nc2ccccc2)n1C	1.6µM*	1.1µM*	4.8µM*	1.3µM*	2.9µM*	·
Cc1cc2nc3s/c(=C/c4ccc(-c5ccccc5C(=O)O)o4)c(=O)n3c2cc1C	11%	15%	4.8µM*	·	5%	-2%
Cc1cc(C(=O)Nc2c(C)n(C)n(-c3ccccc3)c2=O)c2ccccc2n1	0%	2%	2%	10%	3%	3%
CCn1nc(NC(=O)c2ccncc2)c2cc3ccc(C)cc3nc21	-2%	4%	15µM*	-13%	-2%	-3%
Clc1ccccc1-c1nnc(-c2ccc3c(c2)OCO3)o1	1.3µM*	1.4µM*	2.7µM*	5µM*	-11%	?
CCCCC(=O)Oc1ccccc1C(=O)O	·	·	·	0%	·	·
CCOC(=O)c1ccc(N/C=C2\CCCCC2=O)cc1	2.5µM*	4µM*	2.7µM*	?	2.3µM*	?
CC1CCC/C(=C\Nc2ccccc2C(=O)O)C1=O (stereo not given)	0%	19%	24µM*	14%	12%	?
CC(C)OC(=O)C(C(=O)C(F)(F)F)c1cc(NS(=O)(=O)c2ccc3c4c(cccc24)C(=O)N3)ccc1O (stereo not given)	·	·	?	-10%	·	·
Cc1ccc(C(=O)/C=C/c2ccc3c(c2)OCCO3)c(O)c1	3.5µM*	?	1.1µM*	·	?	?
Cc1cc(Cl)ccc1OCC(=O)OCC(=O)c1c(N)n(C)c(=O)n(C)c1=O	1%	-1%	-12%	·	1%	-5%
COc1ccc(OC)c(S(=O)(=O)N2Cc3ccccc3CC2C(=O)Nc2nccs2)c1 (stereo not given)	?	3%	3%[2.3 µM]	35µM*	14%	?
CC1CCN(C(=O)CSc2c3c(nc4ccc(Cl)cc24)CCCC3)CC1	·	·	-12%	-21%	·	·
SMILES	Rab9 promoter act	NPC1 promoter act	FLuc modulator	SMN2 splice enh	ELG1 genotox	p53 reactivation
CC(C)(C)C1CCc2c(sc(NC(=O)C3CCCO3)c2C(N)=O)C1 (stereo not given)	-3%	-5%	21µM*	-16%	1%	4%
Cc1cc(C)c2cc3c(N)c(C(=O)Nc4c(C)[nH]c(=O)[nH]c4=O)sc3nc2c1	0%	-4%	-12%	-15%	0%	-15%
O=C(Cc1ccccc1)Nc1nc(-c2cccs2)cs1	20%	25%	19µM*	-7%	4%	?
Cc1cccc(N(CC(=O)Nc2ccc(Br)cc2)S(C)(=O)=O)c1C	·	·	-15%	·	·	·
CCOc1ccc(C(=O)Nc2ccc(Cl)c(-c3nc4cc(C)cc(C)c4o3)c2)cc1	·	·	-10%	-1%	·	·
Cc1nc(NC(=O)c2ccc([N+](=O)[O-])cc2Cl)sc1C(=O)N(C)C	-2%	1%	-16%	29%	-1%	8%
COc1ccc(C2Nc3ccccc3C(=O)N2c2ccc(C)cc2)cc1COc1ccccn1 (stereo not given)	3.2µM*	3.2µM*	?	11µM*	?	·
O=C1c2ccccc2NC(c2ccccc2Cl)N1N=C1CCCCCC1 (stereo not given)	-1%	-2%	12µM*	-7%[1.84 µM]	?	?
O=C(NC(Cc1c[nH]c2ccccc12)C(=O)O)c1ccccc1 (stereo not given)	1%	-3%	3%	?	5%	-1%
N#C/C(=C\Nc1ccccc1O)c1nc2ccccc2o1	0%	-4%	19µM*	-10%[1.84 µM]	-6%	?
CCc1ccc(NC(=O)N2CCCCCC2)cc1	1.8µM*	2.2µM*	13µM*	·	21µM*	?
Cn1nnnc1SCC(=O)Nc1nc2c(s1)CCCC2	3.2µM*	?	12µM*	·	8.2µM*	?
CC(=O)c1ccc(NC(=O)c2cc3ccccc3o2)cc1	0.63µM*	1µM*	?	·	2.6µM*	9%
COc1ccc(-c2cn3cccnc3n2)cc1NC(=O)c1cccs1	-4%	2%	?	22%	0%	-6%
Cc1ccccc1NC(=O)CN1C(=O)c2ccccc2C1=O	-6%	2%	-5%	·	-2%	6%
CC(=O)c1c(OC(=O)c2ccc(C)cc2)c2ccccc2n1C	6%	1%	5%	29%	-40%	-4%
COCCNC(=O)CSc1nnc(NC(=O)Nc2ccc(C)cc2)s1	·	·	12µM*	·	·	·
Cc1ccc(C)c(CSc2c(C(C)C)cnc3c2c(=O)n(C)c(=O)n3C)c1	·	·	-12%	·	·	·
COc1ccc(CCC(=O)Nc2ccc(-c3noc(-c4ccc(OC)c(OC)c4)n3)cc2)cc1	?	?	0%	11µM*	?	?
CCOC(=O)c1c(-c2ccccc2)oc2ccc(OCc3ccc(C)cc3)cc12	·	·	-3%	-4%	·	·
C(=C\c1ccccc1)/CSc1ccccn1	3.5µM*	?	12µM*	24%	17%	29%
O=C1CCCC/C1=C\Nc1ccc(O)cc1	15%	11%	?	?	?	20%
COc1ccc(-c2ccc(NS(=O)(=O)c3ccc(C(C)=O)cc3)cc2)nn1	·	·	-13%	·	·	·
COc1cccc2sc(NC(=O)c3ccc(Br)s3)nc12	?	?	2.4µM*	-7%	?	9%
COc1cc(OC)c2c(=O)cc(-c3ccccc3)oc2c1	?	?	5.4µM*	·	23µM*	7%
COC(=O)Nc1nnc(-c2ccc(OC)cc2)s1	2.8µM*	2.5µM*	8.5µM*	·	16µM*	7%
